Activity calls are given as the source filed them. The calls were made as follows: active = hit-call score of the fitted dose curve at least 0.9, where 1 is the maximum; inactive = score below 0.9.
assay: APR_HepG2_StressKinase_72hr: Apredica 72-hour HepG2 Assay for Stress Kinase (AID 2282921); details: HepG2 stress kinase (phospho-c-Jun) imaging, actives raise or lower the signal
Protocol: APR_HepG2_72hr is a cell-based, multiplexed-readout assay that uses HepG2, a human liver cell line, with measurements taken at 72 hours after chemical dosing in a 384-well plate.APR_HepG2_StressKinase_72hr is one of 10 assay component(s) measured or calculated from the APR_HepG2_72hr assay. It is designed to make measurements of enzyme activity, a form of enzyme reporter, as detected with fluorescence intensity signals by HCS Fluorescent Imaging technology.Data from the assay component APR_HepG2_StressKinase_72hr was analyzed into 1 assay endpoint. This assay endpoint, APR_HepG2_StressKinase_72hr, was analyzed with bidirectional fitting relative to DMSO as the negative control and baseline of activity. Using a type of enzyme reporter, measures of protein for gain or loss-of-signal activity can be used to understand the signaling at the pathway-level as they relate to the gene . Furthermore, this assay endpoint can be referred to as a primary readout, because this assay has produced multiple assay endpoints where this one serves a signaling function. To generalize the intended target to other relatable targets, this assay endpoint is annotated to the cell cycle intended target family, where the subfamily is stress response.
Cells were treated with dimethyl sulfoxide (DMSO) as a solvent control at a final concentration of 0.5% v/v or with compounds in DMSO with a resulting final DMSO concentration of 0.5% v/v. Compound treatment was done at concentrations of 0.39, 0.78, 1.56, 3.12, 6.24, 12.5, 25, 50, 100, and 200 uM in duplicate on each plate. Cells were treated with compounds for 1, 24, or 72 hr. Carbonyl […] m-chloro-phenylhydrazone (CCCP) and taxol were used as positive controls for mitochondrial function and cytoskeletal stability, respectively; DMSO served as the negative control for this experiment. Cells were fixed by the direct addition of 50 uL formaldehyde in Hank's Balanced Salt Solution (HBSS) to a final concentration of 3.7%. After incubation in the fixation medium for 30 min at room temperature (293-298 K), cells were rinsed twice with HBSS and treated with cell permeabilization buffer (16 uL of 0.5% Triton X-100) for 10 min at room temperature (293-298 K) before labeling. For mitochondrial membrane potential and mitochondrial measurements, pre-fixed cells were incubated with 50 uL of MitoTracker Red CMXRos (Invitrogen) at a concentration of 250 nM for 30 min before fixation. In the remaining cases, post-fixed cells were labeled by incubation with a multiplexed mixture of primary antibodies in HBSS for 60 min at room temperature (293-298 K) to detect immunoreactivity of c-Jun (1:500), phospho-histone H3 (1:100), phospho-histone H2A.x (1:200), p53 (1:400), alpha-tubulin (1:200) and Hoechst 33342 (2 ug/mL). Cells were labeled for multiplexed imaging on two separate plates: a) Hoechst 33342, MitoTracker Red, phospho-histone H3, and alpha-tubulin, and b) Hoechst 33342, phospho-histone H2A.x, and c-Jun. A final rinse with HBSS (50 uL) was performed before analysis. The primary and secondary antibodies for the proteins were phospho-histone H3 (rabbit anti-phospho-histone H3 and FITC-donkey anti-rabbit IgG), phospho-histone H2A.x (mouse anti-phospho-histone H2A.x and FITC-donkey anti-mouse IgG), c-Jun (rabbit anti-phospho-c-Jun and Cy3-donkey anti-rabbit IgG), p53 (sheep anti-p53 and Cy5-donkey anti-sheep IgG), alpha-tubulin (mouse anti-alpha-tubulin and Cy5-donkey anti-mouse IgG). These antibodies are available as the CellCiphr HepG2 assay kit (Millipore).Digital images of each well were captured using a Cellomics ArrayScan VTI (Thermo Scientific Cellomics) (0.8 NA objective, 0.63x optical coupler, and XF-93 filter set) at 20x magnification. The images were acquired using the autofocus feature of the ArrayScan instrument, which entails the following steps. First, the camera focuses on channel 1 (Hoechst 33342), where nuclei are identified. Second, a Z offset of 1 um is used for capturing mitochondria (MitoTracker Red). […]

Row | SMILES | AC50 | outcome
1 | Cc1ccc(-c2cc(C(F)(F)F)nn2-c2ccc(S(N)(=O)=O)cc2)cc1 | 111 µM (active) | –
2 | CCc1nc(N)nc(N)c1-c1ccc(Cl)cc1 | – | inactive
3 | C/C=C/c1ccc(OC)cc1 | – | inactive
4 | Nc1nc(Cl)nc2c1ncn2[C@H]1C[C@H](O)[C@@H](CO)O1 | – | inactive
5 | C#CC(O)C(CC)CCCC (stereo not given) | – | inactive
6 | C=CCCCCCCCCCCCC | 98.5 µM (active) | –
7 | CC(=O)CC(c1ccccc1)c1c(O)c2ccccc2oc1=O (stereo not given) | – | inactive
8 | NCCOCCOCCN | – | inactive
9 | O=C(O)CC(O)(CC(=O)O)C(=O)O | – | inactive
10 | COC(=O)[C@H]1[C@H]2C[C@@H]3c4[nH]c5cc(OC)ccc5c4CCN3C[C@H]2C[C@@H](OC(=O)c2cc(OC)c(OC)c(OC)c2)[C@@H]1OC | – | inactive
11 | CC(C)c1cccc(C(C)C)c1NC(=O)NS(=O)(=O)c1cc(C(C)(C)O)co1 | – | inactive
12 | CC(C)COC(=O)CCCCC(=O)OCC(C)C | – | inactive
13 | CN(C)CCCN1c2ccccc2Sc2ccc(Cl)cc21 | 107 µM (active) | –
14 | Cc1cc(Cc2ccc(N)c(C)c2)ccc1N | – | inactive
15 | O=Cc1ccccc1C=O | – | inactive
16 | CC(=O)O[C@]1(C(C)=O)CC[C@H]2[C@@H]3C=C(Cl)C4=CC(=O)[C@@H]5C[C@@H]5[C@]4(C)[C@H]3CC[C@@]21C | – | inactive
17 | CSc1ccc(Oc2ccc(S(N)(=O)=O)cc2CN(C)C)cc1C | – | inactive
18 | COc1ccc(OC(F)(F)F)cc1CN[C@H]1CCCN[C@H]1c1ccccc1 | 28.8 µM (active) | –
19 | O=C1CCCCC1 | – | inactive
20 | CC(C)(O)c1ccc(CNC(=O)c2cccnc2Oc2ccc(F)cc2)cc1 | – | inactive

Row | SMILES | AC50 | outcome
21 | CCCCc1nc2cccnc2n1Cc1ccc(-c2ccccc2-c2nnn[nH]2)cc1 | – | inactive
22 | CCCCC(CC)CO (stereo not given) | – | inactive
23 | CC(COCC(C)OC(=O)c1ccccc1)OC(=O)c1ccccc1 (stereo not given) | – | inactive
24 | Cc1c(C)c2c(c(C)c1O)CCC(C)(COc1ccc(CC3SC(=O)NC3=O)cc1)O2 (stereo not given) | 78.4 µM (active) | –
25 | CCCCCCCCCC[N+](C)(C)[O-] | – | inactive
26 | CCCCC(CC)COP(=O)(OCC(CC)CCCC)OCC(CC)CCCC (stereo not given) | – | inactive
27 | O=NO | – | inactive
28 | CC(=O)OCC(COC(C)=O)OC(C)=O | – | inactive
29 | COC(=O)CCC(=O)OC | – | inactive
30 | CCCCCCCCCCCCCCCCO | – | inactive
31 | NC=O | – | inactive
32 | COC(=O)CCCC(=O)OC | – | inactive
33 | OCC(O)CO | – | inactive
34 | O=C1O[C@H]([C@H](O)CO)C(O)=C1O | – | inactive
35 | CO[C@@H]1COCC[C@@H]1N[C@@H]1CC[C@@](C(=O)N2CCc3ncc(C(F)(F)F)cc3C2)(C(C)C)C1 | – | inactive
36 | OCC(CO)n1cnc(-c2ccc(F)cc2)c1-c1ccnc(Oc2ccccc2)n1 | – | inactive
37 | NC1CCCCC1 | – | inactive
38 | Cn1cnc2c1c(=O)[nH]c(=O)n2C | – | inactive
39 | CC(C)c1cccc(C(C)C)c1 | – | inactive
40 | CN(C)C(=O)NC1(c2ccccc2)CCN(CCC[C@]2(c3ccc(Cl)c(Cl)c3)CCCN(C(=O)c3ccccc3)C2)CC1 | 25 µM (active) | –

— PubChem BioAssay (EPA / NIEHS)
